Bioassay records: PubChem BioAssay, National Center for Advancing Translational Sciences (NCATS)
SARS PLpro yeast-1: qHTS of Yeast-based Assay for SARS-CoV PLP | S. cerevisiae expressing SARS-CoV PLpro, growth rescue | Potency, µM (series often up to 32.9 µM), for the others: at the highest dose activity, positive = growth rescue, hits mostly activators | 330,000 tested, 0.19% active | AID 485353, 2010; calls by dose curve; also: potency is read from the fitted curve at half-maximal effect; 0% is about no effect; nearly all actives have a fitted effect of over 55% in size
Pf growth 48h: Primary qHTS for delayed death inhibitors of the malarial parasite plastid, 48 hour incubation; P. falciparum luciferase growth in erythrocytes, 48 h; Potency, µM (highest dose often 28.7 µM), for inactives: top-dose activity change, negative = inhibition, actives largely listed as inhibitors; 310,000 tested, 5.9% active; AID 504832, 2011; also: potency is read from the fitted curve at half-maximal effect; % is scaled to controls: 0 for no effect and ±100 for the full control effect
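Compounds are pin-transferred into medium, infected erythrocytes (2% hematocrit, 0.1% parasitemia final) are added, and plates sit one parasite generation at 37 C in 5% CO2. Detection reagent is then added and luminescence measured.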
Pf growth 96h: Primary qHTS for delayed death inhibitors of the malarial parasite plastid, 96 hour incubation; P. falciparum luciferase reporter growth, 96 h; Potency, µM (top dose mostly 28.7 µM), inactives show top-dose activity change, negative = inhibition, actives largely listed as inhibitors; 320,000 tested, 6.9% active; AID 504834, 2011; also: potency is read from the fitted curve at half-maximal effect; % is scaled to controls: 0 for no effect and ±100 for the full control effect
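Two parasite generations (96 h, 37 C, 5% CO2) of compound exposure in infected erythrocytes (0.05% parasitemia, 2% hematocrit). Luciferase-reporter P. falciparum; decreased luminescence indicates inhibited growth, aimed at apicoplast-acting delayed death.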
AMA1-RON2 inh: qHTS for Inhibitors of AMA1-RON; Towards Development of Antimalarial Drug Lead: Primary Screen. AID 720542, 2013. 360,000 tested, 0.2% active. Potency, µM (doses to about 58.2 µM), without a hit: top-dose activity change, negative = inhibition, most hits filed as inhibitors. Plasmodium falciparum AMA1 (3D7) - RON2 peptide interaction. AlphaScreen AMA1-biotinylated RON2 peptide binding;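 also: potency is read from the fitted curve at half-maximal effect; 0% = vehicle wells and -100% = peptide control; nearly all actives have a fitted effect of over 45% in size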
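AMA1 (3D7) with his tag at 25 nM final met compounds first, then biotinylated RON2 peptide at 25 nM; detection used donor plus acceptor beads, 10 µg/mL apiece, read by AlphaScreen after 30 min at room temperature.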
SARS PLpro yeast-2: qHTS of Yeast-based Assay for SARS-CoV PLP: Hit Validation | yeast expressing SARS-CoV PLpro, growth phenotype rescue | AID 652038, 2013 | 1,000 tested, 19% active | shares compounds with SARS PLpro yeast-1 | calls only; call rule not given here
The depositor's hits bear a star; i = inactive; u = inconclusive; x = no result shown; + = active, no number; [ ] = remark or other dose. A selection: hits, their analogues and other compounds. The true share with any hit is near 9.4%. Unless noted, calls follow the shape of the dose curve; as a rule, active = well fitted curve in the direction sought with a large enough effect; inconclusive = small, poorly fitted or top-dose-only effect, or another doubt; inactive = no such curve, though single readings can be large; an effect the other way counts as inactive or inconclusive.

SMILES	SARS PLpro yeast-1	Pf growth 48h	Pf growth 96h	AMA1-RON2 inh	SARS PLpro yeast-2
O=C(COC(=O)c1cccnc1Cl)NC1CCCCCC1	3.2µM*	x	x	36%	i
Cc1cccc(C)c1NC(=O)CN(C)C(=O)c1ccccc1SCC(=O)N1CCCC1	14µM*	1%	38%	46%	i
c1ccc(Cn2nnnc2C(c2cccs2)N2CCSCC2)cc1 (stereo unspecified)	4%	u	u	-13%	x
C=CCn1c(O)c(N=NC(=S)Nc2cccc(C)c2)c2ccccc21	u	1.9µM*	-23%	-30%	+
O=[N+]([O-])c1ccc(/C=N/N2CCN(c3ccncc3S(=O)(=O)N3CCCCC3)CC2)cc1	3.2µM*	u	4.1µM*	1%	i
Cc1onc(-c2ccccc2)c1C(=O)NC(=S)NNC(=O)c1ccncc1	13µM*	u	10µM*	55%	i
CC(C)CC(NC(=O)CCl)c1ccccc1 (stereo unspecified)	14%	-11%	u	10%	x
Cc1c(C(=O)N2CCC3(CC2)OCCO3)oc2ccc(S(=O)(=O)N3CCOCC3)cc12	8%	-16%	u	3%	x
CC(C)OC(=O)c1cc2ccccc2oc1=O	u	4%	u	4%	i
COc1nc(Nc2ccc(C(C)C)cc2)nc(OC)n1	u	1.2µM*	-10%	-10%	i
Cc1[nH]c2ccccc2c1C(=O)CSc1ccccc1	-21%	u	35%	5%	x
COC(=O)Nc1nnc(-c2ccccc2OC)s1	-4%	124%	162%	-14%	x
CCCNC(=O)c1ccc(Cn2c(=S)[nH]c3c([nH]c4ccc(OC)cc43)c2=O)cc1	14µM*	u	9%	37%[2.32 µM]	i
COc1cccc(C(=O)N2CCN(Cc3ccccn3)CC2)c1	-1%	x	1%	u	x
COc1ccc(-n2cc(-c3ccccc3)nc2SC)cc1	-19%	56%	4%	-1%	x
CN1CCN(C(=O)c2ccc(S(=O)(=O)c3ccc(Br)cc3)cc2)CC1	11µM*	-20%	x	2%	i
CCOc1cccc(/C=N/Nc2ccc(S(=O)(=O)N(CC)CC)cn2)c1O	7.9µM*	2.9µM*	2.6µM*	42%	i
Cc1cc(C)cc(-n2c(C)cc(/C=N/NC(=O)CN(c3c(C)cccc3C)S(C)(=O)=O)c2C)c1	-3%	u	x	-9%	x
CCOC(=O)/C=C/c1ccc2c(c1)S(=O)(=O)N(c1cccc(OC)c1)[C@H]2CC(=O)OCC	x	x	x	7%	x
O=C(N/N=C/c1c(O)n(-c2ccc(Cl)cn2)c(=O)c2ccccc12)c1ccncc1	13µM*	-7%	-17%	21%	i
COc1ccc(C(=O)NC(=S)Nc2cc3oc4ccccc4c3cc2OC)cc1	5%	7%	47%	-22%	x
O=C(NC(=S)NCc1ccccc1)c1ccc2c(c1)OCO2	u	43%	-5%	23%	x
CC(C)(C)c1nnc(N/N=C/c2cc(Br)ccc2O)n(N)c1=O	x	3.3µM*	8.3µM*	-12%	i
CCN(NC(=O)C(O)(c1ccccc1)c1ccccc1)C(=O)c1ccccc1	14µM*	11%	27%	8%	i
O=C(CNC(=O)c1cccc(Br)c1)N/N=C/c1ccc2c(c1)OCO2	2%	18%	28%	23%	x
SMILES	SARS PLpro yeast-1	Pf growth 48h	Pf growth 96h	AMA1-RON2 inh	SARS PLpro yeast-2
COc1ccc(Cc2nnc(N/N=C/c3ccc(O)cc3O)[nH]c2=O)cc1OC	6.3µM*	4.1µM*	u	-29%	i
O=C(/C=C/c1cccs1)NC(=S)NNC(=O)Cc1cccs1	u	u	-45%	128%	+
CN(C)c1ccc(/C=N\NC(=S)SCN2C(=O)C3CCC(C)(C2=O)C3(C)C)cc1 (stereo unspecified)	13µM*	u	u	54%	+
CN(C(=O)c1ccccc1-c1ncc[nH]1)C1CCCN(Cc2ccccc2F)C1 (stereo unspecified)	16µM*	2%	7%	6%	i
NC(=NCCc1ccccc1)NS(=O)(=O)c1ccc(F)cc1	u	3%	-15%	31%	i
O=C(COc1ccccc1Br)NC1CCCC1	16%	17%	0%	-3%	x
COC(=O)c1ccccc1S(=O)(=O)N1CCCC(c2nc3c(nnn3Cc3ccc(C)cc3)c(=O)[nH]2)C1 (stereo unspecified)	3%	u	u	-3%	x
CCc1ccc(-c2nc(CSCC(=O)N3CCN(c4ccccn4)CC3)c(C)o2)cc1	-10%	70%	x	-16%	x
Cc1ccc(C(=O)NCC(c2ccco2)N2CCCCC2)s1 (stereo unspecified)	8%	u	u	5%	x
CC(NC(=O)c1cccc(OC2CCN(C(=O)C3CC3)CC2)c1)c1ccc(F)cc1 (stereo unspecified)	0%	-19%	u	-4%	x
COc1ccc(/C=N/NC(N)=S)cc1OC(=O)c1ccccc1	11µM*	x	3%	20%	i
NC(=S)N/N=C/c1ccc2ccccc2c1	5.6µM*	-15%	u	25%	+
Oc1ccc(CN2CCN(Cc3ccccc3)CC2)c2cccnc12	-3%	7%	x	-89%	x
COC(=O)Cn1c(CCS(=O)(=O)c2ccc(C)c(C)c2)nc2ccccc21	-5%	15%	u	-2%	x
Cc1nc2cc(NC(=O)Nc3cccc([N+](=O)[O-])c3)ccc2n1C	4%	-54%	-24%	-4%	x
CC1CCN(c2nnc(-c3ccccc3)c3ccccc23)CC1	-6%	-26%	u	-25%	x
Cc1cc(C)nc(SCC(=O)Nc2ncc(Cc3cccc(Cl)c3Cl)s2)n1	26%	-19%	22%	31%	x
Cc1oc2cc(OCc3cnn(-c4ccccc4)c3)ccc2c(=O)c1Oc1ccccc1F	2.5µM*	-20%	-15%	8%[11.6 µM]	i
O=C(O)COCC(=O)N1CCN(C(c2ccccc2)c2ccccc2)CC1	1%	-12%	5%	15%	x
CCN(CC)c1ccc(/C=N/NC(=O)Cc2cccs2)c(O)c1	5µM*	u	u	46%[11.6 µM]	i
O=C(/C=C1\NC2(CCCC2)Cc2ccccc21)C(=O)N/N=C/c1ccccc1O	7.9µM*	0%	0%	42%	+
Cc1nn2c(C(F)(F)F)c3c(nc2c1-c1ccccc1)CCC3	0%	-12%	5%	0%	x
COc1cccc(NC(=S)NN2C(C)CCCC2C)c1 (stereo unspecified)	u	u	u	51%	+
Cc1ccc(-c2cc(=O)c3cc(F)ccc3[nH]2)cc1	u	u	10µM*	-2%	i
O=C(Oc1c(CN2CCOCC2)cc(Cl)c2cccnc12)c1ccccc1F	2.5µM*	-13%	2.1µM*	-31%	u
CCNc1nc(SCC(=O)Nc2ccc(Cl)c(Cl)c2)nc(N(C)C)n1	-8%	u	42%	9%	x
CCOC(=O)c1[nH]c(C)c(C(=O)NCC2CCCO2)c1C (stereo unspecified)	-4%	19%	1%	-4%	x
CCc1ccc2c(c1)/C(=C/C(=O)c1cccs1)C(=O)N2	-51%	9%	47%	u	x
COc1ccc(OCC(=O)Nn2c(-c3ccc(OC)cc3)nc3ccccc3c2=O)cc1	u	38%	47%	-3%	+
Cc1nc(C)c(-c2ccc(SCC(=O)Nc3cccc(F)c3)nn2)s1	-2%	6%	u	22%	x
